Conditions in all cases: mRNA level, 48 h; actives raise or lower the signal
Read-out in test [1]: Cytochrome P450 7A1 (Homo sapiens) (UniProt P22680)
The test can be described thus: LTEA_HepaRG_CYP7A1: Life Technologies and Expression Analysis (LTEA) Assay for Cytochrome P450 7A1 (CYP7A1) using HepaRG (AID 2283496). In a few lines:
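Gene expression endpoint in human HepaRG liver cells treated for 48 h with test chemicals (up to 100 uM, 0.5% DMSO). Values come from bidirectional concentration-response fitting versus DMSO.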

Read-out in test [2]: Glutathione S-Transferase (GSTA2), GSTA2 (gene 2939)
The test can be described thus: LTEA_HepaRG_GSTA2: Life Technologies and Expression Analysis (LTEA) Assay for Glutathione S-Transferase (GSTA2) using HepaRG (AID 2283497). The gist of the method: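 HepaRG, 48 h dosing, 8-pt half-log CRC from 100 uM, 0.5% DMSO vehicle, n=2; RNA → Fluidigm TaqMan qRT-PCR; GSTA2 vs ACTB/GAPDH/POLR2A; gain/loss fit vs DMSO.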

Read-out in test [3]: Glutamate-cysteine ligase catalytic (GCLC), GCLC (gene 2729)
Nature of the test: LTEA_HepaRG_GCLC: Life Technologies and Expression Analysis (LTEA) Assay for Glutamate-cysteine ligase catalytic (GCLC) using HepaRG (AID 2283498). The gist of the method: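 Read-out is GCLC transcript level by Fluidigm-based TaqMan qRT-PCR, normalized to three housekeeping genes and fitted in both directions relative to 0.5% DMSO. Human HepaRG cells received chemicals for 48 h, up to 100 uM.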

Read-out in test [4]: growth arrest and DNA damage 45 (GADD45G), GADD45G (gene 10912)
Nature of the test: LTEA_HepaRG_GADD45G: Life Technologies and Expression Analysis (LTEA) Assay for growth arrest and DNA damage 45 (GADD45G) using HepaRG (AID 2283499). The gist of the method:
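Gain or loss of GADD45G mRNA, quantified by TaqMan qRT-PCR against three housekeeping genes, is fitted in both directions relative to 0.5% DMSO. Human HepaRG cultures receive test chemical for 48 h at up to 100 uM.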

Read-out in test [5]: Glutamate-cysteine ligase regulatory (GCLM), GCLM (gene 2730)
The test can be described thus: LTEA_HepaRG_GCLM: Life Technologies and Expression Analysis (LTEA) Assay for Glutamate-cysteine ligase regulatory (GCLM) using HepaRG (AID 2283500). In a few lines: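 Human liver HepaRG cultures receive test chemicals for 48 hours at up to 100 uM in 0.5% DMSO. GCLM expression is measured by qRT-PCR and analysed for increases or decreases against vehicle.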

Read-out in test [6]: Glutathione S-transferase M3 (GSTM3), GSTM3 (gene 2947)
The test can be described thus: LTEA_HepaRG_GSTM3: Life Technologies and Expression Analysis (LTEA) Assay for Glutathione S-transferase M3 (GSTM3) using HepaRG (AID 2283501). In a few lines: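 HepaRG, plated 48 h, then serum-free induction medium; test chemical 48 h, duplicate; 100 uM top, half-log x8, 0.5% DMSO. Read-out: GSTM3 mRNA (TaqMan qRT-PCR, Fluidigm array). Bidirectional fit vs DMSO.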

Read-out in test [7]: Heat shock 70 kDa protein 1 (HSPA1A), gene 3303
The test can be described thus: LTEA_HepaRG_HSPA1A: Life Technologies and Expression Analysis (LTEA) Assay for Heat shock 70 kDa protein 1 (HSPA1A) using HepaRG (AID 2283502). The gist of the method:
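HSPA1A induction in human HepaRG liver cells is measured after 48 h of chemical treatment (100 uM maximum, 0.5% DMSO vehicle). Expression comes from qRT-PCR normalized to endogenous controls.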

Read-out in test [8]: Hypoxia-inducible factor 1-alpha (Homo sapiens) (UniProt Q16665)
Nature of the test: LTEA_HepaRG_HIF1A: Life Technologies and Expression Analysis (LTEA) Assay for Hypoxia-inducible factor 1 (HIF1A) Trancription factor using HepaRG (AID 2283503).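 Note: HIF1A transcript by TaqMan qRT-PCR normalized to ACTB GAPDH and POLR2A.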 In a few lines:
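HepaRG, 48 h exposure, 8-pt half-log series from 100 uM, 0.5% DMSO vehicle, duplicates. Readout: HIF1A transcript by qRT-PCR (Fluidigm array), housekeeping-normalised. Bidirectional curve fit vs DMSO baseline.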

Read-out in test [9]: 3-Hydroxy-3-Methylglutaryl-CoA Synthase 2 (HMGCS2), HMGCS2 (gene 3158)
The test can be described thus: LTEA_HepaRG_HMGCS2: Life Technologies and Expression Analysis (LTEA) Assay for 3-Hydroxy-3-Methylglutaryl-CoA Synthase 2 (HMGCS2) using HepaRG (AID 2283504). The gist of the method:
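HepaRG, plated 48 h then switched to serum-free induction media; cmpd 8-pt, max 100 uM, 1/2-log, 0.5% DMSO, n=2, 48 h. HMGCS2 mRNA by Fluidigm TaqMan qRT-PCR, ACTB/GAPDH/POLR2A norm; bidirectional fit vs DMSO.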

Read-out in the next test: HGF (gene 3082)
The test can be described thus: LTEA_HepaRG_HGF: Life Technologies and Expression Analysis (LTEA) Assay for Hepatocyte Growth Facto (HGF) using HepaRG (AID 2283505). In a few lines:
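Read-out is HGF transcript level by qRT-PCR, normalized to three housekeeping genes, fitted bidirectionally against 0.5% DMSO vehicle. Human HepaRG cells received test chemicals for 48 h at up to 100 uM.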

Activity calls are given as the source filed them. Rule for the calls: active = hit-call score of the fitted dose curve at least 0.9, where 1 is the maximum; inactive = score below 0.9.

This is an account of results in PubChem BioAssay (EPA / NIEHS).

Hypoxia-inducible factor 1-alpha (Homo sapiens), sequence (Q16665 whole entry, looked up): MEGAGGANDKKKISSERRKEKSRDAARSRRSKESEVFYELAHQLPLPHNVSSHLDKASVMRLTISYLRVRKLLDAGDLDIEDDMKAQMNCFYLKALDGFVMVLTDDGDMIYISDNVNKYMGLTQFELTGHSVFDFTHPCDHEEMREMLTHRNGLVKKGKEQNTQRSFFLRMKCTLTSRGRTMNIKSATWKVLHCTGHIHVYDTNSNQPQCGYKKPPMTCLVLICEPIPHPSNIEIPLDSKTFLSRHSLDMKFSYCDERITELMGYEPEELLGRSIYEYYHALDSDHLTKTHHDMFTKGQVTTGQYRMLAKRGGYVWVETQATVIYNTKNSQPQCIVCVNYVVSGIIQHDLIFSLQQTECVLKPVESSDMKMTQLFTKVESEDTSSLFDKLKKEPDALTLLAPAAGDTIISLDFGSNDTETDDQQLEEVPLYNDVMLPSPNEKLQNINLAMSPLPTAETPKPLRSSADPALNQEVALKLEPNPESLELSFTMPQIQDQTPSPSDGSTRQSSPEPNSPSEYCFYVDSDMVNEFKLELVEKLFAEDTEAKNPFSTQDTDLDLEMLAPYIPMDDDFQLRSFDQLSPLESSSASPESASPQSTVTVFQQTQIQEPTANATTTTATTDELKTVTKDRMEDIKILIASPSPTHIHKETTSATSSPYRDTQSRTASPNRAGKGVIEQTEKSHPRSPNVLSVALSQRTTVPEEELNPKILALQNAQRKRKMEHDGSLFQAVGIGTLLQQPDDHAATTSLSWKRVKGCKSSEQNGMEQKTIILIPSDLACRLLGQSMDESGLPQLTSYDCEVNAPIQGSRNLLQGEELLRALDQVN

In the case of `Cc1cc2c(cc1C(F)(F)F)N(C(=O)Nc1ccc(Oc3cccnc3C)nc1)CC2`, the half-maximal activity concentration (AC50) in test [1] is 46 µM (active); in test [2], 26 µM (active); in test [3], 60.7 µM (active); in [7], 80.9 µM (active); in test [8], 11.3 µM (active); in test [9], 29.2 µM (active). Further, the molecule was called inactive (in test [4]; in test [5]; in [6]; with HGF (gene 3082)).

For the molecule `CCCC(=O)OCCC(C)C`, the molecule was classed as inactive in test [1], in [2], in test [3], in test [4], in test [5] and in test [6]. The molecule was classed as inactive (in test [7]; in test [8]; in test [9]; with HGF (gene 3082)).

Take `CN(C)c1ccc(C(=C2C=CC(=[N+](C)C)C=C2)c2ccc(N(C)C)cc2)cc1`: the AC50 in test [1] is 4.38 µM (active); in test [2], 4.31 µM (active); in test [3] it was 20.1 µM (active); in test [4] it was 11.7 µM (active); in [5], 95.3 µM (active); in test [6], 7.35 µM (active). Besides, the half-maximal activity concentration (AC50) in test [7] was 86.5 µM (active); in [8], 44.3 µM (active); in test [9] it was 3.66 µM (active). Also, in the test with HGF (gene 3082), the molecule was classed as inactive.

Turning to `CCCCCc1ccc(N)cc1`, the result in test [1], in [2], in test [3], in test [4], in test [5] and in test [6] was inactive. Besides, the molecule was called inactive (in [7]; in [8]; in [9]; with HGF (gene 3082)).

`COc1cc(C(=O)NC2CCN(C)CC2)ccc1Nc1ncc2c(n1)N(C1CCCC1)CC(F)(F)C(=O)N2C`: the AC50 in [1] is 8.23 µM (active); in [2] it was 12 µM (active); in test [3], 21.3 µM (active); in test [4] it was 85.6 µM (active); in test [6], 3.73 µM (active); in test [7] it was 31.7 µM (active). Moreover, the concentration at half-maximal activity (AC50) in test [9] is 10.5 µM (active). Further, the call (in test [5]; in test [8]; with HGF (gene 3082)) was inactive.

In the case of `Cc1cccc2ccccc12`, the result in test [1], in test [2], in test [3], in test [4], in test [5] and in test [6] was inactive. For the same molecule, the result (in [7]; in test [8]; in test [9]; with HGF (gene 3082)) was inactive.

For `O=C(O)c1ccccc1-n1cc(C(=O)O)c(=O)c2cc(Nc3c(F)cc(F)cc3Cl)c(Cl)cc21`, the result in [1], in test [2], in [3], in [4], in [5] and in test [6] was inactive. For the same molecule, the result (in test [7]; in test [8]; in test [9]; in the test with HGF (gene 3082)) was inactive.

With `O=C1O[C@H]([C@@H](O)CO)C(O)=C1O`, the outcome in [1], in [2], in test [3], in [4], in test [5] and in [6] was inactive. In addition, the outcome (in test [7]; in [8]; in [9]; with HGF (gene 3082)) was inactive.

Turning to `CC(C)(C)c1csc(-c2cc3cc(OCc4ccccc4CC(=O)O)ccc3o2)n1`, the half-maximal activity concentration (AC50) in test [1] is 22.5 µM (active); in [2] it was 31.9 µM (active); in test [3], 77.2 µM (active); in [4], 12.1 µM (active); in test [5] it was 85.4 µM (active); in test [6], 37.7 µM (active). For the same molecule, the AC50 is 78 µM (active) in test [7], 87.3 µM (active) in test [8] and 31.6 µM (active) in test [9]. For the same molecule, in the test with HGF (gene 3082), the call was inactive.

Regarding `CCN(CC)C(=O)c1cc(S(=O)(=O)Cc2ccccc2)c(N2CCC(c3ccccc3)CC2)cc1N(CC)CCN(C)C`, the call (in test [1]; in [5]; in [6]; in [8]; with HGF (gene 3082)) was inactive. The AC50 in [2] was 4.51 µM (active); in [3], 30.7 µM (active); in [4] it was 20.5 µM (active); in test [7], 24.5 µM (active); in test [9] it was 35.5 µM (active).

For `CCCCCCCC[Si](OCC)(OCC)OCC`, the call in [1], in test [2], in test [3], in [4], in test [5] and in test [6] was inactive. The call (in test [7]; in [8]; in [9]; with HGF (gene 3082)) was inactive.

For `c1ccc2ccccc2c1`, the outcome in test [1], in [2], in test [3], in test [4], in [5] and in [6] was inactive. In addition, the call (in test [7]; in test [8]; in test [9]; in the test with HGF (gene 3082)) was inactive.

With `OC12N=C(c3ccccc3)SC1Cc1cc(Cl)ccc12` (stereo not given), the AC50 in test [1] was 9.92 µM (active); in test [2], 30 µM (active); in test [4], 2.05 µM (active); in [5] it was 25.1 µM (active); in test [9], 20 µM (active). Further, the call (in [3]; in test [6]; in [7]; in test [8]; with HGF (gene 3082)) was inactive.

As to `O=C(O)c1ccccc1C(=O)OCc1ccccc1`, the outcome in [1], in test [2], in [3], in test [5], in test [6] and in [7] was inactive. Besides, the molecule was classed as inactive (in test [8]; in [9]; with HGF (gene 3082)). The half-maximal activity concentration (AC50) in test [4] is 5.56 µM (active).

Turning to `O=C(OCCCCCCOC(=O)c1ccccc1)c1ccccc1`, the molecule was called inactive in test [1], in test [2], in test [3], in [4], in test [5] and in [6]. The molecule was classed as inactive (in test [7]; in test [8]; in [9]; with HGF (gene 3082)).

For `CC(C)(O)c1ccc(CNC(=O)c2cccnc2Oc2ccc3nonc3c2)cc1`, the molecule was called inactive in test [1], in test [2], in test [3], in [4], in [5] and in test [6]. Moreover, the call (in test [7]; in test [8]; in test [9]; with HGF (gene 3082)) was inactive.

Take `COCC(C)OCC(C)OCC(C)O` (stereo not given): the result in test [1], in test [2], in [3], in test [4], in test [5] and in test [6] was inactive. The result (in test [7]; in test [8]; in test [9]; with HGF (gene 3082)) was inactive.

Turning to `COc1ccc2cc(S(=O)(=O)N[C@H](CC(=O)N[C@H](Cc3ccc(CN4[C@H](C)CCC[C@@H]4C)cc3)C(=O)N(C)C(C)C)c3ccc4c(c3)OCO4)ccc2c1`, the molecule was classed as inactive in test [1], in [4] and in test [9]. Also, the AC50 was 81.6 µM (active) in test [2]; 56.4 µM (active) in [3]; 78 µM (active) in [5]; 22.5 µM (active) in [6]; 82.6 µM (active) in [7]; 75.5 µM (active) in test [8]. Besides, the AC50 with HGF (gene 3082) is 19.9 µM (active).
